Source: PubChem BioAssay
For some assays here: Results with a measured potency or affinity are listed apart. Activity calls are given as the source filed them. Unless noted, how the calls were made is not given here.

Legend:
[1] = antimalarial activity against Dd2 strain (AID 2302;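 active means growth inhibition above 50% at the single 2 µM test dose, taken to imply half-maximal potency below 2 µM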;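 further: 0% = DMSO untreated growth and 100% = chloroquine plus artemisinin killed control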); settings: P. falciparum Dd2 in RBCs, LDH growth readout, 72 h; at 2 µM; stronger effect = higher value
[2] = human hepatoma cell viability loss – ATP luminescence, cytotoxicity control for P. falciparum antimalarial project, primary screen (AID 2303;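 active means inhibition above 50%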;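 further: 0% = DMSO wells and 100% = digitonin-killed cells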); settings: HepG2 viability, 24-48 h, at 10 µM, stronger effect = higher value
[3] = target: L-lactate dehydrogenase (Plasmodium falciparum (isolate CDC / Honduras)) (UniProt Q27743); test: PfLDH activity inhibition – cell lysate, 3D7 strain, counter-screen for P. falciparum growth inhibition project (AID 2304);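 further: 0% = vehicle and 100% = reference inhibitor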; settings: P. falciparum 3D7 crude extract, LDH APAD/NBT absorbance; at 2 µM; stronger effect = higher value
[4] = inhibition of 3D7 malaria parasite growth – strain 3D7 (AID 2306);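 further: 0% = DMSO wells and 100% = chloroquine plus artemisinin control wells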; settings: P. falciparum 3D7 erythrocytic growth, LDH absorbance, 72 h; at 2 µM; stronger effect = higher value
[5] = target: Calcium-dependent protein kinase 1 (Plasmodium falciparum (isolate 3D7)) (UniProt P62344); test: PfCDPK1 kinase inhibitors, biochemical, TCAMS library (AID 1159585; cut-off not given, nearly all actives have IC50 up to about 0.98 µM;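 further: inhibitors leave more ATP so luminescence rises with inhibition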); settings: recombinant PfCDPK1, Kinase-Glo ATP depletion luminescence
[6] = target: Plasmodium falciparum protein kinase 6 (PK6, PF3D7_1337100) (UniProt Q8IDW1); test: PfPK6 kinase inhibitors, biochemical, TCAMS library (AID 1159586); settings: recombinant PfPK6, Kinase-Glo ATP depletion luminescence
[7] = target: Protein kinase 7 (PK7), Plasmodium falciparum 3D7 (PF3D7_0213400) (UniProt Q7YTF7); test: inhibition of Plasmodium PK7 catalytic activity – biochemical, TCAMS antimalarial set, Kinase-Glo luminescence (AID 1159587); settings: recombinant PfPK7, Kinase-Glo ATP depletion luminescence
[8] = target: Calcium-dependent protein kinase 4 (Plasmodium falciparum (isolate 3D7)) (UniProt Q8IBS5); test: PfCDPK4 kinase inhibitors, biochemical, TCAMS library (AID 1159588; cut-off not given, nearly all actives have IC50 up to about 0.91 µM); settings: recombinant PfCDPK4, Kinase-Glo ATP depletion luminescence
Calcium-dependent protein kinase 4 (Plasmodium falciparum (isolate 3D7)), sequence (Q8IBS5 whole entry, looked up): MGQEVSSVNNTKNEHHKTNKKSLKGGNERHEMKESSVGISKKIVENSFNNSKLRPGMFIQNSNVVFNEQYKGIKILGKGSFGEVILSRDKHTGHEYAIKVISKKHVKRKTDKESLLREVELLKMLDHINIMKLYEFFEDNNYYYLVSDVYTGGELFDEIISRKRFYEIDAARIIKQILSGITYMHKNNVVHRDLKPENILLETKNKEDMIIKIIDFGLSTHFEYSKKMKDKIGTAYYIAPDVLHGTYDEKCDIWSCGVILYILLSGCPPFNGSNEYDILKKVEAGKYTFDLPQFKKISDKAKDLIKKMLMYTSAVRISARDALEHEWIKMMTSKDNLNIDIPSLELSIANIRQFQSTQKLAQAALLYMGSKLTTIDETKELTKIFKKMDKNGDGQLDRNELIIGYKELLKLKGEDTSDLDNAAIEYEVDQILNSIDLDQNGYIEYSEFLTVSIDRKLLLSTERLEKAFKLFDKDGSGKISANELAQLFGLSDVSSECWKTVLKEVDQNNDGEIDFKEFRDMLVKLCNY

Calcium-dependent protein kinase 1 (Plasmodium falciparum (isolate 3D7)), sequence (P62344 whole entry, looked up): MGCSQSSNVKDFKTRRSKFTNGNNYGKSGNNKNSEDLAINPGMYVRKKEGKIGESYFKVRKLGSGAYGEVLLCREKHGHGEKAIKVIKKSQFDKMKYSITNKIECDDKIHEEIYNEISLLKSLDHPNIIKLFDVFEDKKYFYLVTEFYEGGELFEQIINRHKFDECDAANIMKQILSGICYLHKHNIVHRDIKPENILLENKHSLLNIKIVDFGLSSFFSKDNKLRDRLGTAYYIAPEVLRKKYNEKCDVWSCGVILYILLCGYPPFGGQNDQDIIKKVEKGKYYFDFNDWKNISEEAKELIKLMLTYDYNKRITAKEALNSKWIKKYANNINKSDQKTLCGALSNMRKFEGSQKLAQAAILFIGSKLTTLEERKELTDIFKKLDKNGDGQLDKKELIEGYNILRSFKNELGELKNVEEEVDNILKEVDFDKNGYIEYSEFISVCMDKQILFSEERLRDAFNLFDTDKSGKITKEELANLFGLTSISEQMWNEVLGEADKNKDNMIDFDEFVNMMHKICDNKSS
L-lactate dehydrogenase (Plasmodium falciparum (isolate CDC / Honduras)), sequence (Q27743 whole entry, looked up): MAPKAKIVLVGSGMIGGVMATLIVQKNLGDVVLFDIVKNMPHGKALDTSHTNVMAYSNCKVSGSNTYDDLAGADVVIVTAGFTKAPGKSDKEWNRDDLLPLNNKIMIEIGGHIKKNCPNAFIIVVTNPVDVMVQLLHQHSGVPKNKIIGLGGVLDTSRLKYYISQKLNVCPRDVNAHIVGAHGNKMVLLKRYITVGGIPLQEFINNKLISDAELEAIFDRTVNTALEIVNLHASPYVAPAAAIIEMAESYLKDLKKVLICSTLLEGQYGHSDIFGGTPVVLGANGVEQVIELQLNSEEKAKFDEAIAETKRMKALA
Plasmodium falciparum protein kinase 6 (PK6, PF3D7_1337100), sequence (Q8IDW1 1-305): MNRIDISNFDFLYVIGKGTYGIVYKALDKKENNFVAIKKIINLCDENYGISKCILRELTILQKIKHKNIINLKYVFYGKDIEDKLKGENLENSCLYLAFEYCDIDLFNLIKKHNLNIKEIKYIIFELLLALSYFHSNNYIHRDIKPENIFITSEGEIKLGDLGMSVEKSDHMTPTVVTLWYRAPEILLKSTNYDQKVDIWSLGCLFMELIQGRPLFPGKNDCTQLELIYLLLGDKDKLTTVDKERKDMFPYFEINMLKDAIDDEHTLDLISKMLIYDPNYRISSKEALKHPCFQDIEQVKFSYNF
Protein kinase 7 (PK7), Plasmodium falciparum 3D7 (PF3D7_0213400), sequence (Q7YTF7 1-343): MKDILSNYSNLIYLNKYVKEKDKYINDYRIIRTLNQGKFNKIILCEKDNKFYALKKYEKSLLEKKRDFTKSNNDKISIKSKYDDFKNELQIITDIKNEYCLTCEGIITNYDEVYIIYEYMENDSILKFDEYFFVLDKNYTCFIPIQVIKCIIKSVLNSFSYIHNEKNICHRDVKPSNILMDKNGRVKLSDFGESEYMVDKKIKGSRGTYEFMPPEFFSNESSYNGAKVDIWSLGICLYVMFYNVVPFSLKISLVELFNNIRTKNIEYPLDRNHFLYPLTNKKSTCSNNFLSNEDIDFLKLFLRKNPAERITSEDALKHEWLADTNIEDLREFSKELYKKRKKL

O=C(O)c1ccc2nc(-c3ccc(-c4ccccc4)cc3)n(C3CCN(Cc4ccc(-c5ncc[nH]5)cc4)CC3)c2c1
active: growth inhibition [1] 99% | growth inhibition [4] 91%
inactive: inhibition [2] 3% | inhibition [3] 1% | outcome [5] | outcome [6] | outcome [7] | outcome [8]

CC(C)CNCc1cccc(-c2ccccc2CN(C(=O)Nc2ccccc2)C2CCN(Cc3ccccc3)CC2)c1
active: growth inhibition [1] 68% | growth inhibition [4] 100%
inactive: inhibition [2] 36% | inhibition [3] -2% | outcome [5] | outcome [6] | outcome [7] | outcome [8]

Cc1csc(NC2=NCCN2)n1
active: growth inhibition [4] 99%
inactive: growth inhibition [1] 1% | inhibition [2] 10% | inhibition [3] 0% | outcome [5] | outcome [6] | outcome [7] | outcome [8]

Brc1cnc(NC2=NCCN2)c(Br)c1
inactive: growth inhibition [1] -1% | inhibition [2] -6% | inhibition [3] -3% | outcome [5] | outcome [6] | outcome [7] | outcome [8]
active: growth inhibition [4] 99%

O=C(c1cc(C(=O)NCc2ccc(Cl)cc2)c(=O)n(Cc2ccc(Cl)cc2)c1)c1cc(Cl)ccc1O
inactive: growth inhibition [1] 4% | inhibition [2] 6% | inhibition [3] -1% | outcome [5] | outcome [6] | outcome [7] | outcome [8]
active: growth inhibition [4] 80%

COc1ccc(CN2CCN(CCOC(c3ccccc3)c3ccccc3)CC2)c(O)c1
inactive: inhibition [2] 19% | inhibition [3] 0% | outcome [5] | outcome [6] | outcome [7] | outcome [8]
active: growth inhibition [1] 84% | growth inhibition [4] 96%

CC1(CCCCN2CC=C(c3c[nH]c4ccccc34)CC2)C(=O)Nc2ccccc21 (configuration not stated)
active: growth inhibition [1] 90% | growth inhibition [4] 94%
inactive: inhibition [2] 3% | inhibition [3] 4% | outcome [5] | outcome [6] | outcome [7] | outcome [8]

CC[C@H]1CN2CC[C@@H]1C[C@H]2[C@H](O)c1ccnc2ccc(Cl)cc12
inactive: inhibition [2] -3% | inhibition [3] 2% | outcome [5] | outcome [6] | outcome [7] | outcome [8]
active: growth inhibition [1] 98% | growth inhibition [4] 100%

CC(C)CNCc1ccc(-c2cccc(CN(C(=O)CCC3CCCC3)C3CCN(Cc4ccccc4)CC3)c2)cc1
inactive: inhibition [3] -7% | outcome [5] | outcome [6] | outcome [7] | outcome [8]
active: growth inhibition [1] 92% | inhibition [2] 62% | growth inhibition [4] 101%

CC(Cc1ccc(Sc2ccccc2)cc1)NCC(O)c1cccc(C(F)(F)F)c1 (configuration not stated)
inactive: inhibition [2] -1% | inhibition [3] 2% | outcome [5] | outcome [6] | outcome [7] | outcome [8]
active: growth inhibition [1] 53% | growth inhibition [4] 99%

Cc1ccc(CC(C)NCC(O)c2cccc(Br)c2)cc1 (configuration not stated)
inactive: inhibition [2] 7% | inhibition [3] 3% | outcome [5] | outcome [6] | outcome [7] | outcome [8]
active: growth inhibition [1] 97% | growth inhibition [4] 99%

CCCc1c(C(=O)NC2CCC(CN3CCC(c4c[nH]c5ccccc45)CC3)CC2)cnn1-c1ccccc1 (configuration not stated)
active: growth inhibition [4] 92%
inactive: growth inhibition [1] 7% | inhibition [2] 33% | inhibition [3] -1% | outcome [5] | outcome [6] | outcome [7] | outcome [8]

CC(Cc1ccc(NC(=O)[C@H](C)NCCc2cccc(Cl)c2)cc1)NCCc1cccc(Cl)c1 (some centres not stated)
inactive: inhibition [3] 2% | outcome [5] | outcome [6] | outcome [7] | outcome [8]
active: growth inhibition [1] 54% | inhibition [2] 99% | growth inhibition [4] 100%

CC(C)CNCc1ccc(-c2ccc(CN(C(=O)Nc3ccccc3)C3CCN(Cc4ccccc4)CC3)cc2)cc1
inactive: inhibition [2] 27% | inhibition [3] -4% | outcome [5] | outcome [6] | outcome [7] | outcome [8]
active: growth inhibition [1] 61% | growth inhibition [4] 101%

Cc1ccc(CC(C)NCC(O)c2cccc([N+](=O)[O-])c2)cc1 (configuration not stated)
active: growth inhibition [1] 85% | growth inhibition [4] 97%
inactive: inhibition [2] -6% | inhibition [3] -2% | outcome [5] | outcome [6] | outcome [7] | outcome [8]

CC(C)n1ncc2c(C(=O)Nc3ccc(C#N)c(Cl)c3)cc(C3CC3)nc21
inactive: growth inhibition [1] 15% | inhibition [2] 20% | inhibition [3] 2% | outcome [5] | outcome [6] | outcome [7] | outcome [8]
active: growth inhibition [4] 93%

O=C(NC1CCC(CN2CCC(c3c[nH]c4ccccc34)CC2)CC1)c1cc(-c2ccccc2Cl)oc1C(F)(F)F (configuration not stated)
inactive: growth inhibition [1] 7% | inhibition [2] 24% | inhibition [3] 4% | outcome [5] | outcome [6] | outcome [7] | outcome [8]
active: growth inhibition [4] 99%

CN1CC=C(c2c[nH]c3ccc(OCc4ccccc4)cc23)CC1
active: growth inhibition [1] 97% | growth inhibition [4] 95%
inactive: inhibition [2] -2% | inhibition [3] -2% | outcome [5] | outcome [6] | outcome [7] | outcome [8]

N#Cc1ccc(N(CCCO)Cc2ccccc2C(F)(F)F)cc1C(F)(F)F
active: growth inhibition [4] 91%
inactive: growth inhibition [1] 23% | inhibition [2] 7% | inhibition [3] -5% | outcome [5] | outcome [6] | outcome [7] | outcome [8]
